Screening results deposited in PubChem BioAssay by National Center for Advancing Translational Sciences (NCATS).
D3 ag: activates the human D3 dopamine receptor. P35462. D3R DiscoveRx beta-arrestin cells, luminescence, 90 min. max activation, %. 410,000 compounds, 0.58% hits; in the data active = max activation above about 30%; also: 0% is about no effect
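Agonist-mode cell screen: cells plated at 1500/well and incubated overnight at 37 °C, then exposed to library compounds for 90 min at 37 °C. Detection reagent was added for 30–60 min at room temperature, and luminescence was read.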
CBFb-RUNX1 inh: blocks binding between human CBF-beta and RUNX1; AlphaScreen CBFb-His/RUNX1-biotin binding, biochemical; Q01196+Q13951; 230,000 tested, under 10 active; Potency, µM (series often up to 59.8 µM), inactives show at the top dose activity, negative = inhibition, actives largely listed as inhibitors; also: % of control where 0% means no effect
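AlphaScreen binding: CBFb-His and RUNX1-biotin (30 nM each) preincubated 20 min, compound added for 15 min, then nickel and streptavidin beads for 90 min, all at room temperature. Disruption of the interaction by any mechanism counts as activity.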
DRD3 antagonist: blocks the human D3 dopamine receptor. max response, negative = inhibition, %. 360,000 compounds, 2.5% hits. D3R cells, DiscoveRx beta-arrestin luminescence, antagonist mode; active compounds read low. AID 652054. P35462; in the data active = max response below about -50%; inconclusive = no clear call, values can overlap the other calls; also: % is scaled to controls: 0 for no effect and ±100 for the full control effect
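Cells plated overnight at 1500 cells/well, then exposed to library compounds with dopamine controls for 90 minutes at 37 degrees C. DiscoveRx reagent added for 30–60 minutes at room temperature; luminescence read, quantitative HTS format.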
PTHR1 ag: activates the human parathyroid hormone receptor PTHR1; Q03431; HEK293 GP2 PTHR1 cells, GloSensor cAMP luminescence, 1 h; Potency, µM (doses to about 115 µM), inactives show top-dose activation, actives largely listed as activators; 410,000 compounds, 0.075% hits; AID 743266; also: potency is read from the fitted curve at half-maximal effect; nearly all actives have a fitted effect of over 55% in size
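HEK-293-derived GP2 cells expressing PTHR1 and a GloSensor cAMP reporter, 3,000/well, plated overnight, given luciferin plus IBMX (each 0.5 mM as added) for 1 h at 37 °C, then compound for 1 h at 37 °C. Luminescence was read after 15 min at room temperature.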
MBNL1 CUG block: inhibitors of human MBNL1 binding to CUG repeat RNA; TR-FRET MBNL1-His/biotin-(CUG)12 binding, 665/545 ratio; 280,000 compounds, 0.036% hits; AID 2675; Potency, µM (series often up to 57.5 µM), for inactives: at the highest dose activity change, negative = inhibition, usual class: inhibitors; active = well fitted inhibition curve with a large enough effect in the signal ratio, with a control signal flat, not every such curve was filed as active; inconclusive = small, poorly fitted or top-dose-only effect, or effect the other way, or a change in a side signal; inactive = no such curve, though single readings can be large or run the other way; the % refers to the signal ratio; also: potency is read from the fitted curve at half-maximal effect; % is scaled to controls: 0 for no effect and ±100 for the full control effect
Target sequence (Q9NR56 whole entry, looked up): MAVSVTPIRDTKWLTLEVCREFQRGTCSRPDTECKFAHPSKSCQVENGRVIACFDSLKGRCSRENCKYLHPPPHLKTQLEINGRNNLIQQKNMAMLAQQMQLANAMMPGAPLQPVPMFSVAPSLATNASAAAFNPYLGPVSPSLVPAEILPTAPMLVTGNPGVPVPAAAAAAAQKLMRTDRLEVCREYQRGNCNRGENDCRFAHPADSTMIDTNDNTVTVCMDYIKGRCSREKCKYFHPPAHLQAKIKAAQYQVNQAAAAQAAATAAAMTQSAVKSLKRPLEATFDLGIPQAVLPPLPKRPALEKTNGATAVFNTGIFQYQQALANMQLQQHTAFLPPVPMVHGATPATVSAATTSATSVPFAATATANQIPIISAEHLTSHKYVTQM
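Ratiometric TR-FRET (665 over 545 nm, excitation 340 nm) tracks disruption of MBNL1-His/biotin-(CUG)12 complex after 60 min at room temperature, with compounds at 92 nM to 58 uM final.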
Integrin act MD: activates integrin-mediated alleviation for muscular dystrophy | alpha7betagal myoblasts, beta-gal FDG fluorescence, 48 h | Potency, µM (series often up to 38.3 µM), inactives show top-dose activation, actives largely listed as activators | 350,000 compounds, 0.064% hits;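 also: potency is read from the fitted curve at half-maximal effect; 100% = response of the positive control SU9516; nearly all actives have a fitted effect of over 60% in size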
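Alpha7betagal+/- myoblasts (passage 13) were plated 16-24 hr, then exposed to compounds (1:260 dilution of DMSO stock) for 48 hours at 37C. After MPER lysis, β-galactosidase reporter activity was read as FDG fluorescence (ex 480/em 540) after 30 minutes.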
The depositor's hits bear a star; i = inactive; ? = inconclusive; nt = no result given; [ ] = remark or other dose. Most compounds without a hit are left out; they make up all but 2.8% or so of the library. Unless noted, calls follow the shape of the dose curve; as a rule, active = well fitted curve in the direction sought with a large enough effect; inconclusive = small, poorly fitted or top-dose-only effect, or another doubt; inactive = no such curve, though single readings can be large; an effect the other way counts as inactive or inconclusive.

SMILES | D3 ag | CBFb-RUNX1 inh | DRD3 antagonist | PTHR1 ag | MBNL1 CUG block | Integrin act MD
COc1c(C)cc(S(=O)(=O)NCc2ccco2)c(C)c1C | 31* | nt | 4 | i | 0% | 0%
COc1ccc([C@@H]2C[C@H]3[C@@H](CN2S(=O)(=O)c2ccccc2)C(=O)C[C@@H](c2ccc(C)cc2)N3S(=O)(=O)c2ccc(C)cc2)cc1 | 5 | nt | 0 | -18% | nt | 0%
CCOC(=O)c1[nH]c(=O)[nH]c1CSc1ccccn1 | 2 | 3% | -8 | -12%[57.5 µM] | -7% | 0%
Cc1ccc(C2(c3ccc(C)cc3)CC2C(=O)Nc2ccc([N+](=O)[O-])cc2O)cc1 (stereo not drawn) | -5 | -27% | -66* | -48% | -6% | -57%
CC(NCCCSc1ccccc1)C(O)c1ccc(O)cc1 (stereo not drawn) | -14 | nt | -62* | i | nt | -25%
CC(C)(C)c1ccc(C(=O)NCCc2csc3nc(-c4ccccc4F)nn23)cc1 | 3 | nt | nt | -29% | nt | nt
O=S(=O)(Nc1cccc2ncccc12)c1cccs1 | -19 | -2% | -69* | -14% | 11% | -49%
Cc1ccc(NC(=O)CC2(CC(=O)O)CCCC2)c(C)c1 | 4 | nt | -11 | -22% | -7% | -6%
C[C@H](CO)N1C[C@H](C)[C@H](CN(C)Cc2ccncc2)Oc2ncc(C#CC3CC3)cc2C1=O | 2 | nt | -56* | -8% | nt | 5%
NS(=O)(=O)c1ccc(N=Nc2c(-c3ccccc3)[nH]n(-c3nc(-c4ccccc4)cs3)c2=O)cc1 | -32 | -12% | -66* | i | 5% | 8%
COc1cc(CNC2CCCC2)c(Br)cc1OC1CCCC1 | -22 | 3% | -7 | -16% | -6% | -36%
C=CC[C@@H](CC(=O)N(CCO)Cc1ccccc1)C(=O)N[C@H](C)COC(=O)[C@@H](CC=C)Cc1ccc(F)cc1 | 40* | nt | 162 | -95% | nt | -18%
Nn1c(SCC(=O)NC2CCCCC2)nnc1C1CC1 | -7 | 16% | -63* | -12%[57.5 µM] | -5% | 5%
CN(C(=O)CSc1ncccn1)C1CCS(=O)(=O)C1 (stereo not drawn) | 2 | nt | 2 | i | nt | 3%
COc1ccc(C(c2nnnn2Cc2cccs2)N2CCN(c3ccccc3F)CC2)cc1OC (stereo not drawn) | 0 | 0% | -81* | -37% | 1% | 44%
CC(CC1C(C#N)=C(N)OC2=C1C(=O)CCC2)c1ccccc1 (stereo not drawn) | 2 | -1% | 17 | ? | -2% | 22%
COc1ccccc1N1CCN(CC(=O)c2c(C)[nH]c3ccccc23)CC1 | -21 | -2% | ? | i | 2% | -36%
S=C(Nc1ccc(Cl)cc1)N(CCCN1CCOCC1)Cc1cccs1 | -10 | -10% | -21 | i | -5% | 6%
CCC(CC)=NNc1ccc(S(N)(=O)=O)cc1[N+](=O)[O-] | 0 | -9% | -13 | i | ? | -6%
CNc1cc(C(=O)Nc2cccc(OCc3ccccc3)c2)ncn1 | 13 | nt | 37 | ? | nt | nt
O=C(Cn1nc2ccccc2n1)N/N=C/c1cc(Cl)cc([N+](=O)[O-])c1O | -16 | -16% | -83* | -8% | 10% | 16%
Cc1cc(N2CCCC2)nc2ccccc12 | 0 | 9% | -5 | i | -3% | -39%
COc1ccccc1-c1cc(C(F)(F)F)nc(S(=O)(=O)CCCC(=O)N2CCCCC2C)n1 (stereo not drawn) | -6 | 5% | -88* | -25% | -4% | -56%
O=[N+]([O-])c1cc(O)c2ncccc2c1 | -16 | nt | -58* | -43% | ? | -56%
CCCc1nn2c(=O)cc(COC(=O)c3cccc(NC(=O)c4ccc(OCC)cc4)c3)nc2s1 | -19 | nt | nt | -13% | nt | nt
SMILES | D3 ag | CBFb-RUNX1 inh | DRD3 antagonist | PTHR1 ag | MBNL1 CUG block | Integrin act MD
CN(C)S(=O)(=O)c1cccc(NC(=O)C2Cc3ccccc3CN2C(=O)c2ccco2)c1 (stereo not drawn) | 7 | nt | 12 | i | 0% | 22%
COc1ccc(-c2cc(C(=O)NCc3cccc(C(F)(F)F)c3)[nH]n2)c(C)c1 | -17 | nt | -25 | -13% | nt | nt
Nc1nc(CN2CCN(Cc3ccccc3)CC2)nc(Nc2ccc3c(c2)OCCO3)n1 | 0 | -26% | -59* | -11%[57.5 µM] | -5% | 6%
CC(=O)OCC(=O)[C@@]1(O)CC[C@H]2[C@@H]3CCC4=CC(=O)CC[C@]4(C)C3=CC[C@@]21C | -3 | nt | nt | nt | nt | nt
O=C(C1CCCN(Cc2ccccc2F)C1)N1CCc2ccccc2C1 (stereo not drawn) | -27 | -9% | -52* | 0% | -22% | -9%
N[C@H](C(=O)O)[C@@H](O)c1ccc(O)c(O)c1 | 5 | nt | nt | nt | nt | nt
O=C(Nc1cc(F)ccc1F)C1CCN(c2nc3ccccc3n3cccc23)CC1 | 3 | nt | nt | -8% | nt | nt
NS(=O)(=O)c1ccc(N/N=C/c2ccc(C(=O)O)cc2)c([N+](=O)[O-])c1 | 0 | -6% | -51* | -5% | ? | 0%
CN(/N=C/c1cc(Cl)ccc1O)C1=NS(=O)(=O)c2ccccc21 | -8 | nt | -23 | -6% | 7% | -11%
CCn1c(-c2ccccc2)c(C(=O)CCl)c2ccccc21 | 2 | 9% | -20 | -32% | 3% | -7%
Cc1ccccc1NC1=C/C(=N\S(=O)(=O)c2cccs2)c2ccccc2C1=O | -19 | nt | -112* | -15%[57.5 µM] | ? | -44%
CCCC(c1nnnn1CC1CCCO1)N1CCN(c2ccccc2)CC1 (stereo not drawn) | 20 | 3% | 12 | i | 2% | -36%
CCOCCCNC(=O)c1ccc(CN2CCc3ccccc3C2)cc1 | -2 | nt | -92* | -27% | nt | -15%
CCSc1nnc2n(-c3cccc(C)c3)c(=O)c3c4c(sc3n12)CCCC4 | 37* | nt | nt | -12% | nt | nt
CCN1CCCC1CNC(=O)C(=O)Nc1ccc(OC)cc1 (stereo not drawn) | 3 | -3% | -6 | i | -16% | 0%
COCCNC(=O)c1onc(CSc2ccc(F)c(F)c2)c1C(=O)NCCOC | 30* | nt | 0 | -24% | nt | 9%
C=CCC(Nc1ccccc1)C12C=CC(O1)C(C(=O)OC)=C2C(=O)OC (stereo not drawn) | -7 | 8% | -78* | -11%[57.5 µM] | -2% | -64%
O=C(CC1NCCc2ccccc21)Nc1ccccc1 (stereo not drawn) | -10 | 1% | -74* | -10% | nt | -30%
Cc1ccn2c(=O)cc(COc3ccc(NC(=O)C(C)(C)C)cc3)nc2c1 | -1 | nt | nt | 0% | nt | nt
